Paper PMC7862700, “An all-to-all approach to the identification of sequence-specific readers for epigenetic DNA modifications on cytosine”

Legend:
Assay in all cases: DAPPL (digital affinity profiling via proximity ligation, sequencing); 10 mM Tris-HCl pH 7.5, 50 mM NaCl, 1 mM DTT, 4% glycerol, room temperature, 30 min; GST-TFs on glutathione beads, 16-mer random dsDNA library, 0.1% formaldehyde crosslink after washing; high values mean tight binding
FLI1 = target: T1, FLI1 (Homo sapiens, UniProt Q01543 1-452); conditions: protein: recombinant; tags: N-terminal GST; dsDNA, one strand shown
T1 sequence: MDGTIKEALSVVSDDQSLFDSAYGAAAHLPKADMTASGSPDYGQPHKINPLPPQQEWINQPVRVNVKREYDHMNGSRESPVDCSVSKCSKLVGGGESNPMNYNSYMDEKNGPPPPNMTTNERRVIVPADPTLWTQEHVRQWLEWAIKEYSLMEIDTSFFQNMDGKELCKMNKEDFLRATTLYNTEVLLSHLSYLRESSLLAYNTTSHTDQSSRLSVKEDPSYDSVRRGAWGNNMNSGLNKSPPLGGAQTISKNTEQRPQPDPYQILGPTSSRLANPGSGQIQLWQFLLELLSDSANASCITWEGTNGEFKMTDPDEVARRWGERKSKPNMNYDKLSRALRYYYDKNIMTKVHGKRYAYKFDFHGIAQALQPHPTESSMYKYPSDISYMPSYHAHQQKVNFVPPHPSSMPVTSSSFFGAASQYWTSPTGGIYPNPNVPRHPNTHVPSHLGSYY
Outline: (§1)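 The binding signal reported is, for every hexamer, its read frequency for a factor over its read frequency for the tag-only sample. Reads came from pools of yeast-expressed, GST-fused human transcription factors on glutathione beads, barcoded with DNA and mixed with that sample, which were incubated with 200 nmole of a random double-stranded 16-mer DNA library in Tris/NaCl/DTT/glycerol buffer at room temperature for 30 min. After washing, the pools were crosslinked with 0.1% formaldehyde, proximity-ligated with BsaI/T4 ligase for 1 h at 37 °C, PCR-amplified and sequenced on an Illumina NextSeq500.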

ELK1 = target: T2, ELK1 (Homo sapiens, UniProt P19419 1-428); conditions: protein: recombinant; tags: N-terminal GST; dsDNA, one strand shown
T2 sequence: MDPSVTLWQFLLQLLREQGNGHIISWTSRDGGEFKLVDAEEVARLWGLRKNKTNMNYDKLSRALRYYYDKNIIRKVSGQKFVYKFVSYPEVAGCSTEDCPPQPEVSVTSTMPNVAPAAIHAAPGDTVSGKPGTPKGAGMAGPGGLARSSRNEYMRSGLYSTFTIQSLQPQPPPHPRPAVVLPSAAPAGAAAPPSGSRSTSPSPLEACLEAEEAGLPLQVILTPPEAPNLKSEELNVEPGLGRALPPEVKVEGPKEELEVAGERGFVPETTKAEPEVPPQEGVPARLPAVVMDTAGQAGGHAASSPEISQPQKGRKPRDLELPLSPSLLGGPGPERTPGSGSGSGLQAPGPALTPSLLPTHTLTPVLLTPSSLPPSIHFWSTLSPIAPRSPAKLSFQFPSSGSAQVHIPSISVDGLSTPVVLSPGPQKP
Outline: as §1

GABPA = target: T3, GABPA (Homo sapiens, UniProt Q06546 1-454); conditions: protein: recombinant; tags: N-terminal GST; dsDNA, one strand shown
T3 sequence: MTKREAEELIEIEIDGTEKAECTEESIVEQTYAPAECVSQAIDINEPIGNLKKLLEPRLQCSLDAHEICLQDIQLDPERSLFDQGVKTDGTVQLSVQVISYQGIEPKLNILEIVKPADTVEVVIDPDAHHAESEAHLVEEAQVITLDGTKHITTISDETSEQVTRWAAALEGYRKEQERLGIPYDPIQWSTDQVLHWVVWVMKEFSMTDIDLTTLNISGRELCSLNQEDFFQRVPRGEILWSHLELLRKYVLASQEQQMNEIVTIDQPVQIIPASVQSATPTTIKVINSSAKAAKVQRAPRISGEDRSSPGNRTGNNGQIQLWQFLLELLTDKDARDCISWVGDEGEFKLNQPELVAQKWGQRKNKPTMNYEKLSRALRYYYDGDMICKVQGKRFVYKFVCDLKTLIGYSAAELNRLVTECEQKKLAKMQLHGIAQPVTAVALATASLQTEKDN
Outline: as §1

ERG = target: T4, ERG (Homo sapiens, UniProt P11308 1-479); conditions: protein: recombinant; tags: N-terminal GST; dsDNA, one strand shown
T4 sequence: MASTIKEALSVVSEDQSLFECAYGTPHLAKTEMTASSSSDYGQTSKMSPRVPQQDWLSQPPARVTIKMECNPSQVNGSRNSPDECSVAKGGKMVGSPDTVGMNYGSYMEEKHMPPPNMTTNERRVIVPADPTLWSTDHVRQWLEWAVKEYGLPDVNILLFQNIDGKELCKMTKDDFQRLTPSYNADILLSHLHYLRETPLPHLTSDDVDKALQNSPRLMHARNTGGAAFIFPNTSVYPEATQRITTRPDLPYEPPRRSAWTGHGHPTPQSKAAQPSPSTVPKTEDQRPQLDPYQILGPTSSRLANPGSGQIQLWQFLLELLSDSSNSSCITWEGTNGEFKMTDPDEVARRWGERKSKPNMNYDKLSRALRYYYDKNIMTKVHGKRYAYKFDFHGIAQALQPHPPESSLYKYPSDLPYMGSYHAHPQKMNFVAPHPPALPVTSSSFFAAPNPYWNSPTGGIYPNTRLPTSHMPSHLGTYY
Outline: as §1

ELF1 = ELF1 (Homo sapiens, UniProt P32519 1-619); conditions: protein: recombinant; tags: N-terminal GST; dsDNA, one strand shown
ELF1, sequence (P32519 whole entry): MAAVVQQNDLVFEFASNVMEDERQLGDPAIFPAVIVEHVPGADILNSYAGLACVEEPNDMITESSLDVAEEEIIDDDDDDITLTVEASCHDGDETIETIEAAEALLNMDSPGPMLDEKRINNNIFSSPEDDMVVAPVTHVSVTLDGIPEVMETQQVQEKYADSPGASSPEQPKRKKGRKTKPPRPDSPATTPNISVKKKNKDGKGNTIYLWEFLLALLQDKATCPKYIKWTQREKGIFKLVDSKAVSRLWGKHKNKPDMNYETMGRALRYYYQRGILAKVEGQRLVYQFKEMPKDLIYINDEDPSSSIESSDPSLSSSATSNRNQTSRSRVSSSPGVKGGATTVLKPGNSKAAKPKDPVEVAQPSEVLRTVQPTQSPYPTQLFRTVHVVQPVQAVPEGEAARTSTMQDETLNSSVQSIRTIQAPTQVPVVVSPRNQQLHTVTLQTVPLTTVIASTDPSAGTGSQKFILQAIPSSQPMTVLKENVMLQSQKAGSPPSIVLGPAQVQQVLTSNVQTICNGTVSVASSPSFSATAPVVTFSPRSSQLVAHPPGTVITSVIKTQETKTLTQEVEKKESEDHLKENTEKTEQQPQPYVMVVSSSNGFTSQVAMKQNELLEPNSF
Outline: as §1

EHF = target: T5, EHF (Homo sapiens, UniProt Q9NZC4 1-300); conditions: protein: recombinant; tags: N-terminal GST; dsDNA, one strand shown
T5 sequence: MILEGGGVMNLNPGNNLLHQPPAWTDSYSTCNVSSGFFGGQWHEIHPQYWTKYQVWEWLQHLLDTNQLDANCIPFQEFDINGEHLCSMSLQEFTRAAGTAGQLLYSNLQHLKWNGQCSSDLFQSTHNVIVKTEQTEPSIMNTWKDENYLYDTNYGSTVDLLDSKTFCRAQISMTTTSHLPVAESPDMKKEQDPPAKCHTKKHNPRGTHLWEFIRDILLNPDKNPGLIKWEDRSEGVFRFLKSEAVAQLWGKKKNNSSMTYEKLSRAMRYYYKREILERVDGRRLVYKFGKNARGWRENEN
Outline: as §1

SPI1 = SPI1 (Homo sapiens, UniProt P17947 1-270); conditions: protein: recombinant; tags: N-terminal GST; dsDNA, one strand shown
Outline: as §1

SPIB = SPIB (Homo sapiens, UniProt Q01892 1-262); conditions: protein: recombinant; tags: N-terminal GST; dsDNA, one strand shown
SPIB, sequence (Q01892 whole entry): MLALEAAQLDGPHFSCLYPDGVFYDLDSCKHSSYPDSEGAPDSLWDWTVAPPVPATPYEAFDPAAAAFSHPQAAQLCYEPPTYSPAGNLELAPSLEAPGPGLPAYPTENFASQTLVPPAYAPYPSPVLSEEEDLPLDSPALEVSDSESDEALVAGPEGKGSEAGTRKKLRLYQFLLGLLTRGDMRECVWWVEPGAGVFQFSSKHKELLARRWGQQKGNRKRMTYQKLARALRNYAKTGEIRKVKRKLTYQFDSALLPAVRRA
Outline: as §1

ELK3 = target: T6, ELK3 (Homo sapiens, UniProt P41970 1-407); conditions: protein: recombinant; tags: N-terminal GST; dsDNA, one strand shown
T6 sequence: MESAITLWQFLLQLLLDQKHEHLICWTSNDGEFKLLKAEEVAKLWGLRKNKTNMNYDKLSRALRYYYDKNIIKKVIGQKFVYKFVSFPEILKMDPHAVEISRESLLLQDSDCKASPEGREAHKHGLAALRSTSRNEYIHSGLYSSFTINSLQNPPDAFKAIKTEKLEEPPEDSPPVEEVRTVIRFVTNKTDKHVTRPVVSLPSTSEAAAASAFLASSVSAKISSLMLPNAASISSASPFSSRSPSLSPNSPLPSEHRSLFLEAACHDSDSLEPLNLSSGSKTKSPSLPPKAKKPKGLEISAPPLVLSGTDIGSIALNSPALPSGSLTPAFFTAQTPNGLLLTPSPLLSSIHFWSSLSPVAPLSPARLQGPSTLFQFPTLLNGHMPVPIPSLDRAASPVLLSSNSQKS
Outline: as §1

FEV = target: T7, FEV (Homo sapiens, UniProt Q99581 1-238); conditions: protein: recombinant; tags: N-terminal GST; dsDNA, one strand shown
T7 sequence: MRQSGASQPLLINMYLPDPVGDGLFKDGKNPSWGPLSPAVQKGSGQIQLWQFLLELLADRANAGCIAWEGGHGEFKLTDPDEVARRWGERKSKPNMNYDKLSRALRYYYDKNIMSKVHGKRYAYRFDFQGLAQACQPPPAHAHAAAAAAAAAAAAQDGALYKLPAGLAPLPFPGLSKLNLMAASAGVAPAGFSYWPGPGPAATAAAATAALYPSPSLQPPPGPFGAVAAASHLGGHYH
Outline: as §1

ETV5 = ETV5 (Homo sapiens, UniProt P41161 1-510); conditions: protein: recombinant; tags: N-terminal GST; dsDNA, one strand shown
ETV5, sequence (P41161 whole entry): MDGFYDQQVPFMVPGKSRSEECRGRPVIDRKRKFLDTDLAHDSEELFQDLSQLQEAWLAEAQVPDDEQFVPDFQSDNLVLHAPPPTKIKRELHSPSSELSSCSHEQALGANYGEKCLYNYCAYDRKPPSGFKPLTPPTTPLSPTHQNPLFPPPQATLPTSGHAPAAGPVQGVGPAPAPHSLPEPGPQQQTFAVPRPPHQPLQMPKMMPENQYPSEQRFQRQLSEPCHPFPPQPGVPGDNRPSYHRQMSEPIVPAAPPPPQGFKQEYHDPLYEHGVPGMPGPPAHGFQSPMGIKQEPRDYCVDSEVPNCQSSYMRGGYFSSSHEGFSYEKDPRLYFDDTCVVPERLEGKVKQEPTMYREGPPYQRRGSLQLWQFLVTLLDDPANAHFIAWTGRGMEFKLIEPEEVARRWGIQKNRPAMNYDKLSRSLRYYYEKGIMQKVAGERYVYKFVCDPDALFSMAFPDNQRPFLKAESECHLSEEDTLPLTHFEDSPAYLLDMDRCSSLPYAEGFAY
Outline: as §1

HSF1 = HSF1 (Homo sapiens, UniProt Q00613 1-529); conditions: protein: recombinant; tags: N-terminal GST; chain copies: 3; dsDNA, one strand shown
HSF1, sequence (Q00613 whole entry): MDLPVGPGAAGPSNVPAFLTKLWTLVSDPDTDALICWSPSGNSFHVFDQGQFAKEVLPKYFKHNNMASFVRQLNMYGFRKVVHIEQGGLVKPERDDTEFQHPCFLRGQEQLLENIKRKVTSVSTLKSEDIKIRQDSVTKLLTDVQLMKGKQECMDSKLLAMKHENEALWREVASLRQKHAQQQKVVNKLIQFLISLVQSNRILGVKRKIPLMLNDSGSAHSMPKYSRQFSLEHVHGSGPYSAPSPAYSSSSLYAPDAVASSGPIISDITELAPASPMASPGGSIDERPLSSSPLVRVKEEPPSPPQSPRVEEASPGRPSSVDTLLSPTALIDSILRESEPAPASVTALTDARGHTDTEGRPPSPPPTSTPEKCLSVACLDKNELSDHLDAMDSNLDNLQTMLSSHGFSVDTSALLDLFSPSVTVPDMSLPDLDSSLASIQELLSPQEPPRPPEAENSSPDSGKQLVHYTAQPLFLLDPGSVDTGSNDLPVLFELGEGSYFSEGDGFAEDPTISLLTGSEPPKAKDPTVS
Outline: as §1

SPIC = target: T8, SPIC (Homo sapiens, UniProt Q8N5J4 1-248); conditions: protein: recombinant; tags: N-terminal GST; dsDNA, one strand shown
T8 sequence: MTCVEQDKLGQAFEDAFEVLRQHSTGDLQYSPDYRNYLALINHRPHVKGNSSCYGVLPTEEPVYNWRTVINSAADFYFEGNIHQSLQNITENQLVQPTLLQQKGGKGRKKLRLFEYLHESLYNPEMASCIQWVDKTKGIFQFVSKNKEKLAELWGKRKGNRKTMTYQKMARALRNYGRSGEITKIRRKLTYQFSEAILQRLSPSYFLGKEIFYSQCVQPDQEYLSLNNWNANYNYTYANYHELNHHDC
Outline: as §1

ELF4 = ELF4 (Homo sapiens, UniProt Q99607 1-663); conditions: protein: recombinant; tags: N-terminal GST; dsDNA, one strand shown
ELF4, sequence (Q99607 whole entry): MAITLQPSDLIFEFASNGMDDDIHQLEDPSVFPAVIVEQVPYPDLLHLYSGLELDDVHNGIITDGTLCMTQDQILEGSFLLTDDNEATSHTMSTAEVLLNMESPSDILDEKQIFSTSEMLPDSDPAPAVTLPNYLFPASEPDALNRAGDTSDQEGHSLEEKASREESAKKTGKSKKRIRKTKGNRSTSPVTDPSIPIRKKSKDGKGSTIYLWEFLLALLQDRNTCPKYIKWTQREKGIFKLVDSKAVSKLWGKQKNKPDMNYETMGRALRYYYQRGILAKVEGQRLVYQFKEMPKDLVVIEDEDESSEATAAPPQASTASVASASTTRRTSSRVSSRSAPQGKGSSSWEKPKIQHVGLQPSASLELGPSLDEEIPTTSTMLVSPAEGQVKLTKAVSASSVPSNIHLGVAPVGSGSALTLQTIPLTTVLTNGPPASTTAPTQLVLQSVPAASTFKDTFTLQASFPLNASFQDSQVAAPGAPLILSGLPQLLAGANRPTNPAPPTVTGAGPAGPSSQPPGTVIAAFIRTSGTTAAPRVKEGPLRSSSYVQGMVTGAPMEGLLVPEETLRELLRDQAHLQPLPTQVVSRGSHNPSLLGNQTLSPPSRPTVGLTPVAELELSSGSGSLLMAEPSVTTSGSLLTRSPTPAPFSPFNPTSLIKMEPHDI
Outline: as §1

ELK4 = target: T9, ELK4 (Homo sapiens, UniProt P28324-2 1-405); conditions: protein: recombinant; tags: N-terminal GST; dsDNA, one strand shown
T9 sequence: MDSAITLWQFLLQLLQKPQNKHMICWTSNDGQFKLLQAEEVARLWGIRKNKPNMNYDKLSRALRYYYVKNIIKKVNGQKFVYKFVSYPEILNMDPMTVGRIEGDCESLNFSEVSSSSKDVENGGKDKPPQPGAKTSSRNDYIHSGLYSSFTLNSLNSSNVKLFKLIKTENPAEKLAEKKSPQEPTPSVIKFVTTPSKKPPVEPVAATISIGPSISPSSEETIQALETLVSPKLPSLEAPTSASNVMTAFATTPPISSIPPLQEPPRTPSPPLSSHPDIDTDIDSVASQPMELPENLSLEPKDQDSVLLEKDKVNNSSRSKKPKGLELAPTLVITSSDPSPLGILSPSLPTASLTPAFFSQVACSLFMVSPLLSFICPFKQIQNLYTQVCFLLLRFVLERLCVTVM
Outline: as §1

ETV2 = target: T10, ETV2 (Homo sapiens, UniProt O00321 1-342); conditions: protein: recombinant; tags: N-terminal GST; dsDNA, one strand shown
T10 sequence: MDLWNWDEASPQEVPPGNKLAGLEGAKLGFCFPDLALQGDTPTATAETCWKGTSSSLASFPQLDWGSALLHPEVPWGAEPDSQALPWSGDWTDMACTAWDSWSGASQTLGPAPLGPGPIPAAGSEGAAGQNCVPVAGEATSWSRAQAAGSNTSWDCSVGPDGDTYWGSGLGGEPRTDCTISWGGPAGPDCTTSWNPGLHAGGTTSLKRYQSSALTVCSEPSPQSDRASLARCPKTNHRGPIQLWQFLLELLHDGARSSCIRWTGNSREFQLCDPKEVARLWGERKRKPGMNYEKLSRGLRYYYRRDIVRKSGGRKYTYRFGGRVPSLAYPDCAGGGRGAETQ
Outline: as §1

ELF3 = target: T11, ELF3 (Homo sapiens, UniProt P78545 1-371); conditions: protein: recombinant; tags: N-terminal GST; dsDNA, one strand shown
T11 sequence: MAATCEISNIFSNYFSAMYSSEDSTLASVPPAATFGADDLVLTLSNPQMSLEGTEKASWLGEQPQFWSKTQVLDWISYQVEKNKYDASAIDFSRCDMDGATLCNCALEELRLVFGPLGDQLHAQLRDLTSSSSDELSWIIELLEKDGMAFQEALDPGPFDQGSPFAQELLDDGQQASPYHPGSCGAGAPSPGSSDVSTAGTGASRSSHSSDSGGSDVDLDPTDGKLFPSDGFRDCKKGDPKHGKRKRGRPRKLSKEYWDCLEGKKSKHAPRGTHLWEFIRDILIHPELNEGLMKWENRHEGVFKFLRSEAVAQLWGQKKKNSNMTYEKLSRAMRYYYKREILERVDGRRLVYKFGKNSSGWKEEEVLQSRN
Outline: as §1

ETV1 = ETV1 (Homo sapiens, UniProt P50549 1-477); conditions: protein: recombinant; tags: N-terminal GST; dsDNA, one strand shown
ETV1, sequence (P50549 whole entry): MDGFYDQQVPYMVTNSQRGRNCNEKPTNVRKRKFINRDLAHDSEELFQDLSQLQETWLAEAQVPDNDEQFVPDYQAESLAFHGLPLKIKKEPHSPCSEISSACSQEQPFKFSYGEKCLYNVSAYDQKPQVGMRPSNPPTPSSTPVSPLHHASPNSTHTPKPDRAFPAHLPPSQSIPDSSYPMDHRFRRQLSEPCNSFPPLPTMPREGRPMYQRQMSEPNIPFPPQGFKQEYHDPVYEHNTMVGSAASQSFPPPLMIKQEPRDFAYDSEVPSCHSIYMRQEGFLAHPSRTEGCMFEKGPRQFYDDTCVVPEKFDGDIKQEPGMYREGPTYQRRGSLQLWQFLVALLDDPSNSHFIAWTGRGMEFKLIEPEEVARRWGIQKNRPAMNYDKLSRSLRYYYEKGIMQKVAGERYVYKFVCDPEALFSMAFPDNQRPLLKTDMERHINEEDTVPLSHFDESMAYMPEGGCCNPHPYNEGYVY
Outline: as §1

## CCACGC
FLI1
  binding signal: 1.28 fold enrichment (6-mer frequency, TF over GST control)
ELK1
  binding signal: 1.2 fold enrichment (6-mer frequency, TF over GST control)
GABPA
  binding signal: 1.28 fold enrichment (6-mer frequency, TF over GST control)
ERG
  binding signal: 1.16 fold enrichment (6-mer frequency, TF over GST control)
ELF1
  binding signal: 1.22 fold enrichment (6-mer frequency, TF over GST control)
EHF
  binding signal: 1.12 fold enrichment (6-mer frequency, TF over GST control)
SPI1
  binding signal: 1.07 fold enrichment (6-mer frequency, TF over GST control)
SPIB
  binding signal: 1.14 fold enrichment (6-mer frequency, TF over GST control)
ELK3
  binding signal: 1.31 fold enrichment (6-mer frequency, TF over GST control)
FEV
  binding signal: 1.2 fold enrichment (6-mer frequency, TF over GST control)
ETV5
  binding signal: 1.15 fold enrichment (6-mer frequency, TF over GST control)
HSF1
  binding signal: 1.05 fold enrichment (6-mer frequency, TF over GST control)
SPIC
  binding signal: 1.14 fold enrichment (6-mer frequency, TF over GST control)
ELF4
  binding signal: 1.22 fold enrichment (6-mer frequency, TF over GST control)
ELK4
  binding signal: 1.19 fold enrichment (6-mer frequency, TF over GST control)
ETV2
  binding signal: 1.14 fold enrichment (6-mer frequency, TF over GST control)
ELF3
  binding signal: 1.24 fold enrichment (6-mer frequency, TF over GST control)
ETV1
  binding signal: 1.24 fold enrichment (6-mer frequency, TF over GST control)
